From PubChem BioAssay
The full list was thinned out, with hits kept by preference.
Methyltransferases: Primary Screen for Target Class Profiling of Small Molecule Inhibitors of Methyltransferases; purified enzyme, MTase-Glo SAH luminescence; hits give low values; calls only at 40 µM; actives 3.9% (n = 25,000); call rule not given here
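Each enzyme was assayed with SAM and its substrate. SAH formation detected by MTase-Glo luminescence; single-point 40 uM screen[…].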
Calls only; n = inactive; + = active, no number.

SMILES	Methyltransferases
CC1CCC(NC(=O)CCCc2nnc3n4nc(-c5ccccc5)nc4c4ccccc4n23)CC1 (configuration not stated)	n
COc1cccc(N2C(=O)c3cc4ccccc4n3CC2(C)C(=O)NCc2ccccc2OC)c1 (configuration not stated)	n
O=C(CSc1nnc2n(Cc3ccccc3)c(=O)c3ccccc3n12)Nc1cc(F)ccc1F	n
CS(=O)(=O)N1CCC(NC(=O)c2[nH]ncc2NC(=O)c2c(Cl)cccc2Cl)CC1	n
CN1C(=O)c2cc(C(=O)NC3CCCCCC3)nn2CC1(C)C(=O)NC1CCCCCC1 (configuration not stated)	n
COc1cc(Cl)c(C)cc1NS(=O)(=O)c1ccc2c(c1)n(C)c(=O)n2C	n
O=C1NC2CCCCN2C12CCN(CCCN1c3ccccc3CCc3ccc(Cl)cc31)CC2 (configuration not stated)	+
CCc1ccc(CNC(=O)c2ccc3c(=O)nc4c(-c5cccc(F)c5)n[nH]n4c3c2)cc1	n
CCN(CCCN1C(=O)c2cc3occc3n2CC1(C)C(=O)NC1CCCCC1)c1cccc(C)c1 (configuration not stated)	n
O=S(=O)(Nc1cc(Cl)c(Oc2cnc3ccccc3c2)c(Cl)c1)c1ccc(Cl)cc1Cl	+
O=Nc1ccc2oc(=O)ccc2c1	+
COc1ccccc1CNc1nc2c(-c3cccc(C)c3)nnn2c2ccccc12	n
O=C(Cn1c(=O)oc2cc(S(=O)(=O)NC3CCCC3)ccc21)NCc1ccc(F)cc1	n
Cc1ccc(CN2C(=O)c3nc4ccccc4n3CC2(C)C(=O)NC2CCCCCC2)cc1 (configuration not stated)	n
Cc1cccc(N2CCN(C(=O)CCCc3nnc4n5nc(C)nc5c5ccccc5n34)CC2C)c1 (configuration not stated)	n
CC(=O)NCC(=O)N1C2CCC1c1cc(Nc3ncc(C(F)(F)F)c(NC4CCC4)n3)ccc12 (configuration not stated)	+
COc1ccc(C(O)C(C)OC2OC(CO)C(O)C(O)C2O)cc1 (configuration not stated)	n
COc1ccc(CNC(=O)c2cc3n(n2)CC(C)(C(=O)NC2CCCC2)N(C)C3=O)cc1OC (configuration not stated)	n
Cc1cccc(Cn2nc3n(Cc4ccc(F)cc4)c(=O)c4ccccc4n3c2=O)c1	n
CCc1cccc(CC)c1NC(=O)c1nn(C)c2c1CCc1cnc(Nc3ccc(C(=O)NC4CCN(C)CC4)cc3OC(F)(F)F)nc1-2	n
COc1ccc(N2CCN(C(CNS(=O)(=O)c3ccc(OC)cc3)c3ccco3)CC2)cc1 (configuration not stated)	n
COc1ccc(OC)c2c1cc1n2CC(C)(C(=O)NC2CCCC2)N(CCc2ccccc2)C1=O (configuration not stated)	n
CC(C)c1ccc(S(=O)(=O)NCCn2c(CCc3ccccc3)nc3ccccc32)cc1	n
CC(C)(C[C@@](O)(Cc1cc2ccncc2[nH]1)C(F)(F)F)c1cc(F)ccc1O	+
CC1(C(=O)NC2CCCC2)Cn2cnc(C(=O)NCCC3=CCCCC3)c2C(=O)N1C1CC1 (configuration not stated)	n
SMILES	Methyltransferases
O=C(CCc1ccsc1)N1CCC2(CCCN(Cc3cccnc3)C2=O)C1 (configuration not stated)	n
COc1cc(/C=C/C(=O)O[C@H]2[C@H](O)[C@@H](CO)O[C@@]2(CO)O[C@H]2O[C@H](CO)[C@@H](O)[C@H](O)[C@H]2O)ccc1O	n
O=C(CCn1ccc2cc(S(=O)(=O)N3CCCCC3)ccc21)NCc1ccco1	n
O=C1c2ccccc2C(=O)c2c1cccc2S(=O)(=O)Nc1ccc(Cl)cc1	+
O=C(Nc1ccc(Cl)cc1)N1Cc2c(sc3c2CCCC3)-n2cccc2C1c1ccccc1 (configuration not stated)	n
CC(C)CCNC(=O)C1c2c(n(C)c3ccccc23)SCC(=O)N1Cc1cccs1 (configuration not stated)	n
COc1cccc(CNC(=O)Cn2nc3n(Cc4ccc(C)cc4)c(=O)c4ccccc4n3c2=O)c1	n
COc1ccc(N2CCN(C(=O)c3ccc4c(=O)nc5c(-c6ccccc6F)n[nH]n5c4c3)CC2)cc1	n
O=C(NCc1ccncc1)c1ccc(-c2cccs2)nc1	n
CCc1cc2c(cc3n2CC(C)(C(=O)NC2CCC(C)CC2)N(c2cccc(OC)c2)C3=O)s1 (configuration not stated)	n
COC(=O)c1ncn2c1C(=O)N(Cc1ccco1)C(C)(C(=O)NC1CCCCCC1)C2 (configuration not stated)	n
COC1(c2ccccc2)CCN(C(=O)C2CCCN(C(=O)N(C)C)C2)CC1 (configuration not stated)	n
CC(=O)O[C@H]1[C@H](O)C[C@@]2(C)C(CC[C@]3(C)C2CC=C2C4CC(C)(C)CC[C@]4(C(=O)O)CC[C@]23C)C1(C)C (some centres not stated)	n
C[C@@H]1C[C@H](C)CN(CCC(=O)Nc2ccc(Br)cc2)C1	n
CCC(C)NC(=O)c1ccc2c(=O)n(C(C)C)c3nn(CC(=O)c4cc(C)ccc4C)c(=O)n3c2c1 (configuration not stated)	n
O=C(Nc1cccc(Nc2cc(Nc3cccc(C(F)(F)F)c3)ncn2)c1)C1CC1	+
COc1cccc(NC(=O)CSc2nnc3[nH]c(=O)c(C(C)(C)C)nn23)c1	n
CC(C)NC(=O)c1ccc2c(=O)n(Cc3ccccc3)c3nn(Cc4ccccc4)c(=O)n3c2c1	n
CC(C)NC(=O)c1ccc2c(=O)n(Cc3ccccc3)c3nnc(SCc4ccccc4)n3c2c1	n
COc1ccc(C(=O)Cn2nc3n(C)c(=O)c4ccc(C(=O)NC5CCCCC5)cc4n3c2=O)cc1	n
O=C([C@@H]1CCCN(c2ccc3[nH]c(C4(n5cc(Cl)cn5)CC4)nc3n2)C1)N1CCCC1	+
CCC(C)NC(=O)c1ccc2c(=O)n(C)c3nnc(SCc4cccc(F)c4)n3c2c1 (configuration not stated)	n
COC(=O)C1=COC(OC2OC(CO)C(O)C(O)C2O)C2C(COC(=O)/C=C/c3ccc(O)c(O)c3)C(O)C(O)C12 (configuration not stated)	n
CN(C)c1ccc(Nc2c3ccc(NC(=O)CCN4CCCC4)cc3nc3cc(NC(=O)CCN4CCCC4)ccc23)cc1	+
COc1ccccc1Nc1ncc2c(n1)CN(C(=O)c1ccnn1C)CCN2	n
SMILES	Methyltransferases
C=C1CC/C=C(/CO)C(=O)C[C@@H]2[C@@H]1C[C@@]2(C)COC(C)=O	+
COCCCN1C(=O)c2cc3occc3n2CC1(C)C(=O)NC1CCCCC1C (configuration not stated)	n
CC1CCC(NC(=O)C2(C)Cn3c(ccc3-c3ccco3)C(=O)N2CCc2ccccc2)CC1 (configuration not stated)	n
CCc1ccc(C(=O)NC(Cc2c[nH]c3ccccc23)C(=O)OCC(=O)c2ccc(C)cc2)cc1 (configuration not stated)	n
O=C(Cn1nc2n(CCc3ccccc3)c(=O)c3ccccc3n2c1=O)NC1CCCCC1	n
CC(CN(C)C)CN1c2ccccc2CCc2ccccc21 (configuration not stated)	n
